Source: ChEMBL document CHEMBL4296182, “CO-ADD screening of NIH NCI Diversity Set V”
For part of these data: Entries with a potency or affinity are not part of this list.

Assays:
Staphylococcus aureus = test: Antibacterial activity against Staphylococcus aureus MRSA ATCC 43300 (CO-ADD:GP_020); MIC in CAMBH media using NBS plates, by Resazurin F(560/590); type: functional; conditions: Concentration 20 uM, ASSAY_TEST Inhibition of Bacterial Growth, detection method Resazurin, Fluorescence (ex560/em590), MEDIA CAMHB, plate type 384well, CORNING #3640, time 18 hr
Acinetobacter baumannii = test: Antibacterial activity against Acinetobacter baumannii ATCC 19606 (CO-ADD:GN_034); MIC in CAMBH media using NBS plates, by Resazurin F(560/590); type: functional; conditions: Concentration 20 uM, ASSAY_TEST Inhibition of Bacterial Growth, detection method Resazurin, Fluorescence (ex560/em590), MEDIA CAMHB, plate type 384well, CORNING #3640, time 18 hr
Escherichia coli = test: Antibacterial activity against Escherichia coli ATCC 25922 (CO-ADD:GN_001); MIC in CAMBH media using NBS plates, by Resazurin F(560/590); type: functional; conditions: Concentration 20 uM, ASSAY_TEST Inhibition of Bacterial Growth, detection method Resazurin, Fluorescence (ex560/em590), MEDIA CAMHB, plate type 384well, CORNING #3640, time 18 hr
Klebsiella pneumoniae = conditions: Concentration 20 uM; ASSAY_TEST Inhibition of Bacterial Growth; detection method Absorption (OD600); MEDIA CAMHB; plate type 384well; NBS; CORNING #3640; time 18 hr
Candida albicans = conditions: 20 µM
Cryptococcus neoformans = conditions: Concentration 20 uM; ASSAY_TEST Inhibition of Fungal Growth; detection method Resazurin; Absorption (OD600-OD570); plate type 384well; NBS; CORNING #3640

Cc1c(CCN)ccc2c1[nH]c1ccccc12
Inhibition (Staphylococcus aureus): 5.19% | Inhibition (Acinetobacter baumannii): -3.14% | Inhibition (Escherichia coli): 0.87% | Inhibition (Klebsiella pneumoniae): 4.23% | Inhibition (Candida albicans): 0.65% | Inhibition (Cryptococcus neoformans): -5.14%

CC1=CC(O)C(O)C2(C)C1CC1OC(=O)C(O)C3C(C)C(O)C4(O)OCC13C42 (centres undefined)
Inhibition (Staphylococcus aureus): 9.24% | Inhibition (Acinetobacter baumannii): 4.24% | Inhibition (Escherichia coli): -0.01% | Inhibition (Klebsiella pneumoniae): 12.12% | Inhibition (Candida albicans): -0.21% | Inhibition (Cryptococcus neoformans): -7.24%

CCOC(=O)c1ccc2nc(-c3ccc(S(=O)(=O)F)cc3)cc(O)c2c1
Inhibition (Staphylococcus aureus): 10.74% | Inhibition (Acinetobacter baumannii): 13.99% | Inhibition (Escherichia coli): 0.41% | Inhibition (Klebsiella pneumoniae): 7.81% | Inhibition (Candida albicans): 1.06% | Inhibition (Cryptococcus neoformans): -10.46%

O=C(OC1CCCCC1)c1ccccc1C(=O)OC1CCCCC1
Inhibition (Staphylococcus aureus): -2.45% | Inhibition (Acinetobacter baumannii): -19.72% | Inhibition (Escherichia coli): -0.16% | Inhibition (Klebsiella pneumoniae): 3.51% | Inhibition (Candida albicans): 7.38% | Inhibition (Cryptococcus neoformans): -2.99%

CC(C)NC1C2CCC(CC2)C1(O)c1ccc(Cl)c(Cl)c1.CS(=O)(=O)O (centres undefined)
Inhibition (Staphylococcus aureus): 8.47% | Inhibition (Acinetobacter baumannii): -0.12% | Inhibition (Escherichia coli): 14.13% | Inhibition (Klebsiella pneumoniae): 12.75% | Inhibition (Candida albicans): 0.41% | Inhibition (Cryptococcus neoformans): -1.76%

O=c1cccc2n1C[C@H]1CNC[C@H]2C1
Inhibition (Staphylococcus aureus): 0.43% | Inhibition (Acinetobacter baumannii): -9.28% | Inhibition (Escherichia coli): 4.51% | Inhibition (Klebsiella pneumoniae): 2.72% | Inhibition (Candida albicans): 0.25% | Inhibition (Cryptococcus neoformans): -10.24%

COc1ccccc1NC(=O)Oc1cccc(OC(=O)c2ccccc2)c1
Inhibition (Staphylococcus aureus): 4.53% | Inhibition (Acinetobacter baumannii): -1.36% | Inhibition (Escherichia coli): -8.4% | Inhibition (Klebsiella pneumoniae): 19.47% | Inhibition (Candida albicans): 8.34% | Inhibition (Cryptococcus neoformans): -0.97%

C=CCCC1(C2=CCCCC2)C(=O)NC(=O)NC1=O
Inhibition (Staphylococcus aureus): 0.11% | Inhibition (Acinetobacter baumannii): -12.21% | Inhibition (Escherichia coli): 7.91% | Inhibition (Klebsiella pneumoniae): 12.33% | Inhibition (Candida albicans): 3.67% | Inhibition (Cryptococcus neoformans): -8.53%

O=[N+]([O-])c1cc([As](=O)(O)c2ccc(O)c([N+](=O)[O-])c2)ccc1O
Inhibition (Staphylococcus aureus): 9.78% | Inhibition (Acinetobacter baumannii): 5.09% | Inhibition (Escherichia coli): 4.17% | Inhibition (Klebsiella pneumoniae): 5.87% | Inhibition (Candida albicans): -1.08% | Inhibition (Cryptococcus neoformans): -7.3%

N=C(N)N/N=C/c1c(Cl)cccc1Cl [GUANABENZ]
Inhibition (Staphylococcus aureus): 5.03% | Inhibition (Acinetobacter baumannii): -12.8% | Inhibition (Escherichia coli): 13.45% | Inhibition (Klebsiella pneumoniae): 13.62% | Inhibition (Candida albicans): -0.73% | Inhibition (Cryptococcus neoformans): -12.66%

Cc1ccccc1-n1c(/C=C\c2ccccn2)nc2ccccc2c1=O
Inhibition (Staphylococcus aureus): -4.95% | Inhibition (Acinetobacter baumannii): -2.79% | Inhibition (Escherichia coli): 7.76% | Inhibition (Klebsiella pneumoniae): 14.95% | Inhibition (Candida albicans): 5.08% | Inhibition (Cryptococcus neoformans): -6.01%

O=C(NC(=O)c1c(F)cccc1F)Nc1cc(Cl)c(F)c(Cl)c1F [TEFLUBENZURON]
Inhibition (Staphylococcus aureus): 1.58% | Inhibition (Acinetobacter baumannii): -16.27% | Inhibition (Escherichia coli): 15.1% | Inhibition (Klebsiella pneumoniae): 2.21% | Inhibition (Candida albicans): -1.38% | Inhibition (Cryptococcus neoformans): -2.13%

O=C(NCCCN1CC1)Nc1cccc2ccccc12
Inhibition (Staphylococcus aureus): -3.04% | Inhibition (Acinetobacter baumannii): 12.11% | Inhibition (Escherichia coli): -2.13% | Inhibition (Klebsiella pneumoniae): 20.16% | Inhibition (Candida albicans): 1.47% | Inhibition (Cryptococcus neoformans): 1.2%

CC(=O)Nc1cc([As](=O)(O)O)ccc1O [ACETARSONE]
Inhibition (Staphylococcus aureus): 12.71% | Inhibition (Acinetobacter baumannii): 13.01% | Inhibition (Escherichia coli): 0.28% | Inhibition (Klebsiella pneumoniae): 16.86% | Inhibition (Candida albicans): 1.06% | Inhibition (Cryptococcus neoformans): -8.45%

Cn1cc(C=O)c2nccnc21
Inhibition (Staphylococcus aureus): 0.99% | Inhibition (Acinetobacter baumannii): -3.72% | Inhibition (Escherichia coli): -9.44% | Inhibition (Klebsiella pneumoniae): 3.85% | Inhibition (Candida albicans): 1.67% | Inhibition (Cryptococcus neoformans): 2.98%

C[C@H]1CC[C@@]2(C)[C@@H](CC[C@@H]3[C@@H]2CC[C@]2(C)[C@@H](O)CC[C@@H]32)C1
Inhibition (Staphylococcus aureus): 19.61% | Inhibition (Acinetobacter baumannii): 5.34% | Inhibition (Escherichia coli): 2.81% | Inhibition (Klebsiella pneumoniae): 23.84% | Inhibition (Candida albicans): 9.51% | Inhibition (Cryptococcus neoformans): -1.26%

COc1ccc2c(c1)C13CCN(C)C(C2)C1CCC1(C3)OCCO1 (centres undefined)
Inhibition (Staphylococcus aureus): -3.64% | Inhibition (Acinetobacter baumannii): 10.92% | Inhibition (Escherichia coli): 9.14% | Inhibition (Klebsiella pneumoniae): 10.59% | Inhibition (Candida albicans): 2.14% | Inhibition (Cryptococcus neoformans): -7.98%

O=P(Oc1ccccc1)(Oc1ccccc1)c1ccccc1
Inhibition (Staphylococcus aureus): 1.14% | Inhibition (Acinetobacter baumannii): -14.38% | Inhibition (Escherichia coli): 1.1% | Inhibition (Klebsiella pneumoniae): 1.03% | Inhibition (Candida albicans): 4.45% | Inhibition (Cryptococcus neoformans): -2.59%

CNC(=O)Oc1ccc(N(C)C)cc1C(C)C
Inhibition (Staphylococcus aureus): 11.71% | Inhibition (Acinetobacter baumannii): -2.68% | Inhibition (Escherichia coli): 9.69% | Inhibition (Klebsiella pneumoniae): 11.23% | Inhibition (Candida albicans): -1.51% | Inhibition (Cryptococcus neoformans): -12.66%

CCC1CCC(C)N(N=O)C1 (centres undefined)
Inhibition (Staphylococcus aureus): -0.88% | Inhibition (Acinetobacter baumannii): -14.6% | Inhibition (Escherichia coli): 6.08% | Inhibition (Klebsiella pneumoniae): 7.29% | Inhibition (Candida albicans): -0.7% | Inhibition (Cryptococcus neoformans): -1.16%

O=c1cccc2n1C[C@H]1C[C@@H]2CN2CCCC[C@@H]12
Inhibition (Staphylococcus aureus): 6.92% | Inhibition (Acinetobacter baumannii): -12.51% | Inhibition (Escherichia coli): 5.34% | Inhibition (Klebsiella pneumoniae): 8.7% | Inhibition (Candida albicans): -0.36% | Inhibition (Cryptococcus neoformans): -3.93%

CCCC(=O)N(C)C1=Nc2ccc(Cl)cc2C(c2ccccc2)=[N+]([O-])C1
Inhibition (Staphylococcus aureus): 11.96% | Inhibition (Acinetobacter baumannii): 1.65% | Inhibition (Escherichia coli): -7.17% | Inhibition (Klebsiella pneumoniae): 24.44% | Inhibition (Candida albicans): 4.49% | Inhibition (Cryptococcus neoformans): -4.22%

O=C1CC(c2ccc(O)cc2)Oc2cc(O)cc(O)c21 (centres undefined)
Inhibition (Staphylococcus aureus): 9.17% | Inhibition (Acinetobacter baumannii): 6.14% | Inhibition (Escherichia coli): -5.6% | Inhibition (Klebsiella pneumoniae): 10.18% | Inhibition (Candida albicans): 4.1% | Inhibition (Cryptococcus neoformans): -1.84%

CCOP(=O)(OCC)/C(C#N)=C/c1ccc(Br)cc1
Inhibition (Staphylococcus aureus): 9.27% | Inhibition (Acinetobacter baumannii): 13.14% | Inhibition (Escherichia coli): 8.82% | Inhibition (Klebsiella pneumoniae): 9.61% | Inhibition (Candida albicans): 2.02% | Inhibition (Cryptococcus neoformans): -11.15%
